Measured values published in the supplement of paper PMC8728848.
Many of the other results were omitted from the sample, so the strongest signals are more common in it than they were.

Key:
Assay in all cases: glycan array binding signal (z-score within array); higher = stronger binding
Settings in all cases: glycan notation: IUPAC condensed, linker removed
Fuc(a1-2)Gal(b1-3)GalNAc = biological target: Fuc(a1-2)Gal(b1-3)GalNAc
In short: (§1)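 Glycan array data were curated from 3228 arrays in the Consortium for Functional Glycomics database and kept only where the protein sequence was available. Glycan names were converted to IUPAC-condensed notation, and columns mapping to the same glycan were averaged. The binding signal is a within-array Z-score, averaged across arrays of the same protein sequence at different concentrations or buffers and across linkers. Negative Z-scores can be read as non-binding.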

[1] = biological target: Fuc(a1-2)[Gal(a1-3)]Gal(b1-4)Glc
In short: as §1

[2] = biological target: Fuc(a1-2)[Gal(a1-3)]Gal(b1-4)GlcNAc(b1-2)Man(a1-3)[Fuc(a1-2)[Gal(a1-3)]Gal(b1-4)GlcNAc(b1-2)Man(a1-6)]Man(b1-4)GlcNAc(b1-4)GlcNAc
In short: as §1

[3] = biological target: Fuc(a1-2)[Gal(a1-4)]Gal(b1-4)GlcNAc
In short: as §1

[4] = biological target: Fuc(a1-2)[GalNAc(a1-3)]Gal(b1-3)GalNAc(a1-3)[Fuc(a1-2)]Gal(b1-4)GlcNAc
In short: as §1

[5] = biological target: Gal(a1-4)Gal(b1-3)GlcNAc(b1-2)Man(a1-3)[Gal(a1-4)Gal(b1-3)GlcNAc(b1-2)Man(a1-6)]Man(b1-4)GlcNAc(b1-4)GlcNAc
In short: as §1

Gal(a1-6)Glc = biological target: Gal(a1-6)Glc
In short: as §1

Gal(b1-2)Gal = biological target: Gal(b1-2)Gal
In short: as §1

[6] = biological target: Gal(b1-3)Gal(b1-4)GlcNAc(b1-2)Man(a1-3)[Gal(b1-3)Gal(b1-4)GlcNAc(b1-2)Man(a1-6)]Man(b1-4)GlcNAc(b1-4)GlcNAc
In short: as §1

Gal(b1-3)GalNAc = biological target: Gal(b1-3)GalNAc
In short: as §1

[7] = biological target: Gal(b1-3)GlcNAc(b1-2)[Gal(b1-3)GlcNAc(b1-6)]Man(a1-6)[Gal(b1-3)GlcNAc(b1-2)Man(a1-3)]Man(b1-4)GlcNAc(b1-4)GlcNAc
In short: as §1

[8] = biological target: Gal(b1-3)GlcNAc(b1-3)Gal(b1-4)Glc
In short: as §1

[9] = biological target: Gal(b1-3)[Neu5Ac(a2-6)]GalNAc
In short: as §1

[10] = biological target: Gal(b1-3)[Neu5Ac(b2-6)]GalNAc
In short: as §1

Gal(b1-4)GlcNAc = biological target: Gal(b1-4)GlcNAc
In short: as §1

[11] = biological target: Gal(b1-4)GlcNAc(b1-3)Gal(b1-4)Glc
In short: as §1

[12] = biological target: Gal(b1-4)GlcNAc(b1-3)[Gal(b1-4)GlcNAc(b1-6)]Gal(b1-4)GlcNAc
In short: as §1

[13] = biological target: Gal(b1-4)GlcNAc(b1-6)Gal(b1-4)GlcNAc
In short: as §1

Gal3S(b1-3)GalNAc = biological target: Gal3S(b1-3)GalNAc
In short: as §1

[14] = biological target: GlcNAc(a1-4)Gal(b1-4)GalNAc
In short: as §1

[15] = biological target: GlcNAc(a1-4)Gal(b1-4)GlcNAc(b1-3)Gal(b1-4)Glc
In short: as §1

[16] = biological target: GlcNAc(b1-2)Gal(b1-3)GalNAc
In short: as §1

[17] = biological target: GlcNAc(b1-3)Gal(b1-3)GalNAc
In short: as §1

GlcNAc(b1-3)GalNAc = biological target: GlcNAc(b1-3)GalNAc
In short: as §1

Kdn(a2-3)Gal(b1-3)GalNAc = biological target: Kdn(a2-3)Gal(b1-3)GalNAc
In short: as §1

Neu5Ac(a2-3)Gal = biological target: Neu5Ac(a2-3)Gal
In short: as §1

[18] = biological target: Neu5Ac(a2-3)Gal(b1-3)GalNAc
In short: as §1

[19] = biological target: Neu5Ac(a2-3)Gal(b1-3)GalNAc(b1-4)[Neu5Ac(a2-8)Neu5Ac(a2-3)]Gal(b1-4)Glc
In short: as §1

[20] = biological target: Neu5Ac(a2-3)Gal(b1-4)GlcNAc
In short: as §1

[21] = biological target: Neu5Ac(a2-3)Gal(b1-4)GlcNAc(b1-6)[Neu5Ac(a2-3)Gal(b1-3)]GalNAc
In short: as §1

[22] = biological target: Neu5Ac(a2-3)Gal(b1-4)[Fuc(a1-3)]GlcNAc(b1-3)Gal(b1-4)GlcNAc
In short: as §1

[23] = biological target: Neu5Ac(a2-3)GalNAc(b1-4)GlcNAc
In short: as §1

[24] = biological target: Neu5Ac(a2-6)Gal(b1-4)GlcNAc(b1-3)Gal(b1-4)[Fuc(a1-3)]GlcNAc(b1-3)Gal(b1-4)[Fuc(a1-3)]GlcNAc
In short: as §1

[25] = biological target: Neu5Gc(a2-3)Gal(b1-3)[Fuc(a1-4)]GlcNAc
In short: as §1

B1: Tap1 (Sordaria macrospora), Q50IV4 (protein)
chain: MSHHHHHHHHYTLHLRLINDTSDTLTLVEQTSWWGKNTIWSQVRSTGVHVLSMAASGSSGMLRFQTSKGDFFAVAVGVHNYKRWCDVLVDTADEAPLTKLHPKYYDDKDAKYQALWAQASEFEAKSKSGKTVRIKFYQADGNVLRATVEYL
glycan array binding signal (z-score) (Fuc(a1-2)Gal(b1-3)GalNAc): 2.96
glycan array binding signal (z-score) [1]: -0.234
glycan array binding signal (z-score) [2]: -0.244
glycan array binding signal (z-score) [3]: -0.242
glycan array binding signal (z-score) [4]: -0.246
glycan array binding signal (z-score) [5]: -0.221
glycan array binding signal (z-score) (Gal(a1-6)Glc): -0.248
glycan array binding signal (z-score) (Gal(b1-2)Gal): -0.207
glycan array binding signal (z-score) [6]: -0.225
glycan array binding signal (z-score) (Gal(b1-3)GalNAc): 3.97
glycan array binding signal (z-score) [7]: -0.179
glycan array binding signal (z-score) [8]: -0.23
glycan array binding signal (z-score) [9]: 4.09
glycan array binding signal (z-score) [10]: -0.25
glycan array binding signal (z-score) (Gal(b1-4)GlcNAc): -0.237
glycan array binding signal (z-score) [11]: -0.235
glycan array binding signal (z-score) [12]: -0.264
glycan array binding signal (z-score) [13]: -0.224
glycan array binding signal (z-score) (Gal3S(b1-3)GalNAc): 5.01
glycan array binding signal (z-score) [14]: 0.868
glycan array binding signal (z-score) [15]: -0.223
glycan array binding signal (z-score) [16]: 2.86
glycan array binding signal (z-score) [17]: 2.84
glycan array binding signal (z-score) (GlcNAc(b1-3)GalNAc): 1.62
glycan array binding signal (z-score) (Kdn(a2-3)Gal(b1-3)GalNAc): 3.63
glycan array binding signal (z-score) (Neu5Ac(a2-3)Gal): -0.232
glycan array binding signal (z-score) [18]: 4.27
glycan array binding signal (z-score) [19]: -0.198
glycan array binding signal (z-score) [20]: -0.251
glycan array binding signal (z-score) [21]: 1.16
glycan array binding signal (z-score) [22]: -0.144
glycan array binding signal (z-score) [23]: -0.247
glycan array binding signal (z-score) [24]: -0.176
glycan array binding signal (z-score) [25]: -0.24
